Laboratory results from PubChem BioAssay (EPA / NIEHS).
Several values for one entry are separate records, joined by “and”; a condition that tells them apart may be missing. Equal values may be shown once. Some compounds were tested as several samples or in several runs, with calls that do not always agree. Activity calls are given as the source filed them. Rule for the calls: active = hit-call score of the fitted dose curve at least 0.9, where 1 is the maximum; inactive = score below 0.9.

Assays:
[1] = read-out: Plasminogen activator inhibitor-1 (PAI1), SERPINE1 (gene 5054); test: BSK_CASM3C_PAI1: BioMAP Diversity Plus: CASM3C Assay for Plasminogen activator inhibitor-1 (PAI1) Biomarker Activity (AID 2284284); conditions: primary human coronary artery smooth muscle cells;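 note: PAI-1 protein level measured by ELISA 24 h after dosing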
[2] = read-out: Monocyte Chemoattractant Protein-1 (MCP1), CCL2 (gene 6347); test: BSK_hDFCGF_MCP1: BioMAP Diversity Plus: hDFCGF Assay for Monocyte Chemoattractant Protein-1 (MCP1) Biomarker Activity (AID 2284285); conditions: primary human foreskin fibroblasts
Method in brief: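 Human foreskin fibroblasts (hDFCGF system) were exposed to compound and secreted MCP-1 was measured by ELISA after 24 hours. Activity was fitted relative to DMSO. Cytotoxicity was checked by SRB total-protein staining in parallel cultures.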

[3] = read-out: Intercellular Adhesion Molecule 1 (ICAM1), ICAM1 (gene 3383); test: BSK_hDFCGF_ICAM1: BioMAP Diversity Plus: hDFCGF Assay for Intercellular Adhesion Molecule 1 (ICAM1) Biomarker Activity (AID 2284287); conditions: primary human foreskin fibroblasts
Method in brief: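 Primary human foreskin fibroblasts (hDFCGF system) dosed with chemical; ICAM-1 quantified by ELISA at 24 h relative to DMSO. Parallel SRB total-protein staining to assess overt cytotoxicity.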

[4] = read-out: TIMP metallopeptidase inhibitor 2 (TIMP2), TIMP2 (gene 7077); test: BSK_hDFCGF_TIMP2: BioMAP Diversity Plus: hDFCGF Assay for TIMP metallopeptidase inhibitor 2 (TIMP2) Biomarker Activity (AID 2284289); conditions: primary human foreskin fibroblasts
Method in brief: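 Primary human foreskin fibroblasts in the hDFCGF system, dosed for 24 h; TIMP-2 level measured by ELISA, fitted in the positive direction against DMSO; cytotoxicity checked in parallel by sulforhodamine B total protein staining.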

[5] = read-out: Thrombomodulin, THBD (gene 7056); test: BSK_LPS_Thrombomodulin: BioMAP Diversity Plus: LPS Assay for Thrombomodulin Biomarker Activity (AID 2284296); conditions: primary human HUVEC with PBMC
Method in brief: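 Human umbilical vein endothelial cells co-cultured with PBMC and stimulated with LPS; cell-surface thrombomodulin measured by ELISA 24 hours after compound. Gain or loss versus DMSO; cytotoxicity checked by SRB staining in parallel cultures.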

CD69, CD69 (gene 969) = test: BSK_LPS_CD69: BioMAP Diversity Plus: LPS Assay for CD69 Biomarker Activity (AID 2284303); conditions: primary human HUVEC with PBMC
Method in brief: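 Human umbilical vein endothelial cells co-cultured with PBMC under LPS stimulation, chemical exposure 24 h; cell-surface CD69 measured by ELISA and fitted in the positive direction versus DMSO.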

[6] = IUF_NPC2c_oligodendrocyte_migration_120hr: Leibniz Research Institute for Environmental Medicine (IUF) 120-hour Neural Progenitor Cell Migration Assay for Oligodendrocyte Migration (NPC2c) (AID 2284297);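 note: O4-positive oligodendrocyte migration distance divided by radial glia migration distance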
Method in brief: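 Human fetal cortex-derived neural progenitor spheres (0.3 mm) were plated on poly-D-lysine/laminin in N2 differentiation medium and exposed to 7 concentrations for 120 h, with half-medium renewal at day 3. Oligodendrocyte migration distance was normalized to radial glia migration, relative to DMSO.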

[7] = IUF_NPC2a_radial_glia_migration_120hr: Leibniz Research Institute for Environmental Medicine (IUF) 120-hour Neural Progenitor Cell Migration Assay for Radial Glia Migration (NPC2a) (AID 2284298)
Method in brief: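 Single 0.3 mm primary human fetal-cortex (GW 16-19) NPC spheres were plated on poly-D-lysine/laminin in N2 differentiation medium and exposed from day 0 for 120 h, half-medium refreshed day 3. Migration distance came from Hoechst nuclei-density imaging, relative to DMSO.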

[8] = IUF_NPC2a_radial_glia_migration_72hr: Leibniz Research Institute for Environmental Medicine (IUF) 72-hour Neural Progenitor Cell Migration Assay for Radial Glia Migration (NPC2a) (AID 2284299)
Method in brief: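 Human fetal neural progenitor spheres (0.3 mm) plated on poly-D-lysine/laminin in N2 differentiation medium and exposed from day 0 at 7 concentrations; radial glia migration distance from sphere edge measured at 72 h on brightfield images, mean of four directions, vs DMSO.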

[9] = IUF_NPC2b_neuronal_migration_120hr: Leibniz Research Institute for Environmental Medicine (IUF) 120-hour Neural Progenitor Cell Migration Assay for Neuron Migration (NPC2b) (AID 2284300)
Method in brief: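 Primary human fetal cortex neural progenitor spheres (0.3 mm) plated on poly-D-lysine/laminin in N2 differentiation medium, exposed 120 h with half-medium refresh at day 3. TUBB3-stained neuron distance from sphere core, normalized to radial glia migration, versus DMSO.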

[10] = IUF_NPC3_neuronal_differentiation_120hr: Leibniz Research Institute for Environmental Medicine (IUF) 120-hour Neuronal Differentiation Assay (NPC3) (AID 2284301)
Method in brief: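 Single 0.3 mm neurospheres from human fetal cortex were plated in differentiation medium containing test compound. Medium was half-replaced on day 3. After 120 h cells were fixed, immunostained and imaged, and neuronal fraction was scored against DMSO control.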

[11] = IUF_NPC4_neurite_length_120hr: Leibniz Research Institute for Environmental Medicine (IUF) 120-hour Neuronal Morphology Assay for Neurite Length (NPC4) (AID 2284302)
Method in brief: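 Read-out is mean neurite length in µm of TUBB3-positive neurons, skeletonized from high-content fluorescence images after 120 h. Single 0.3 mm primary human neural progenitor spheres differentiated on poly-D-lysine/laminin under continuous compound exposure; DMSO was baseline.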

[12] = read-out: Vascular cell adhesion molecule 1 (VCAM1), VCAM1 (gene 7412); test: BSK_IMphg_VCAM1: BioMAP Diversity Plus: IMphg Assay for Vascular cell adhesion molecule 1 (VCAM1) Biomarker Activity (AID 2284286); conditions: primary human endothelial cells with macrophages
Method in brief: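 Human venular endothelial cells co-cultured with macrophages; VCAM-1 quantified by ELISA 24 h after dosing, fitted in the positive direction against DMSO. Cytotoxicity was checked in parallel cultures by SRB total-protein staining (0.1% SRB after 10% TCA fixation, 560 nm).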

CD40, CD40 (gene 958) = test: BSK_IMphg_CD40: BioMAP Diversity Plus: IMphg Assay for CD40 Biomarker Activity (AID 2284288); conditions: primary human endothelial cells with macrophages
Method in brief: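 Venular endothelial cells co-cultured with macrophages (human primary), CD40 measured by ELISA 24 h after dosing. Positive-direction fit vs DMSO baseline; cytotoxicity tracked by SRB total-protein staining in parallel cultures.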

[13] = read-out: Interleukin-1 alpha (IL1a), IL1A (gene 3552); test: BSK_IMphg_IL1a: BioMAP Diversity Plus: IMphg Assay for Interleukin-1 alpha (IL1a) Biomarker Activity (AID 2284290); conditions: primary human endothelial cells with macrophages
Method in brief: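 Human venular endothelial cells co-cultured with macrophages, IMphg system. IL-1α is measured by ELISA 24 h after dosing and fitted in the positive direction against DMSO. Cytotoxicity is assessed by SRB staining of parallel cultures.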

[14] = read-out: E-selectin (Homo sapiens) (UniProt P16581); test: BSK_IMphg_ESelectin: BioMAP Diversity Plus: IMphg Assay for Eselectin Biomarker Activity (AID 2284291); conditions: primary human endothelial cells with macrophages
Method in brief: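 Human venular endothelial cell–macrophage co-culture, E-selectin measured by ELISA 24 h after chemical dosing. Signal fitted in the positive direction against DMSO as negative control and baseline.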

[15] = BSK_IMphg_SRB: Viability Assessment in the BioMAP Diversity Plus: IMphg Assay (AID 2284292); conditions: primary human endothelial cells with macrophages;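 note: measured one day after compound addition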
Method in brief: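 Human venular endothelial cells with macrophages, 24 h after chemical dosing; total protein by 0.1% SRB staining after 10% TCA fixation, read at 560 nm. Positive-direction fitting versus DMSO baseline.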

[16] = read-out: Macrophage colony-stimulating factor (MCSF), CSF1 (gene 1435); test: BSK_IMphg_MCSF: BioMAP Diversity Plus: IMphg Assay for Macrophage colony-stimulating factor (MCSF) Biomarker Activity (AID 2284293); conditions: primary human endothelial cells with macrophages
Method in brief: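 Co-culture of human venular endothelial cells and macrophages, 24 hours of chemical exposure. M-CSF quantified by ELISA, with parallel SRB total-protein staining for cytotoxicity; activity fitted relative to DMSO.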

[17] = read-out: Interleukin-10 (IL10), IL10 (gene 3586); test: BSK_IMphg_IL10: BioMAP Diversity Plus: IMphg Assay for Interleukin-10 (IL10) Biomarker Activity (AID 2284294); conditions: primary human endothelial cells with macrophages
Method in brief: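 Human venular endothelial cells cocultured with macrophages, dosed 24 h; IL-10 measured by ELISA, activity relative to DMSO. Cytotoxicity assessed in parallel cultures by sulforhodamine B total-protein staining.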

[18] = BSK_IMphg_SRB.Mphg: Macrophage Viability Assessment in the BioMAP Diversity Plus: IMphg Assay (AID 2284295); conditions: primary human endothelial cells with macrophages
Method in brief: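 Venular endothelial cells co-cultured with macrophages, read 24 h after dosing. Total protein measured by 0.1% SRB staining after 10% TCA fixation, absorbance at 560 nm. Fitted in positive direction against DMSO baseline.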

Sequence of E-selectin (Homo sapiens) (P16581 whole entry, looked up): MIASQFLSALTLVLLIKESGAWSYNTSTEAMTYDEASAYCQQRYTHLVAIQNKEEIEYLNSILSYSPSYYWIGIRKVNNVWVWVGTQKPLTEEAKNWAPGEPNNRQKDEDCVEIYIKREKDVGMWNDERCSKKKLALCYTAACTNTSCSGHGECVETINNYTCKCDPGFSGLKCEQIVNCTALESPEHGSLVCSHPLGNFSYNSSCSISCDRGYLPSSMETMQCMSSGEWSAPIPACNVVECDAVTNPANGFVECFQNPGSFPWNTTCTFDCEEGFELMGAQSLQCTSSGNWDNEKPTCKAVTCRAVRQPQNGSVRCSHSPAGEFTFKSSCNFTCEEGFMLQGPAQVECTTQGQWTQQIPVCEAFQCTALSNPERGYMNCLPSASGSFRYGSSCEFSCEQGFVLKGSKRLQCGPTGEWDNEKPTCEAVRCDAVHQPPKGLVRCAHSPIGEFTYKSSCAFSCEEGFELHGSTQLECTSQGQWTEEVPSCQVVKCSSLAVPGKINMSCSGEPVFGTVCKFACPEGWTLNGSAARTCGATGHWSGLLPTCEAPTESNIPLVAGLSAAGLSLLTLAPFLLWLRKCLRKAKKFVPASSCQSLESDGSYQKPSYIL

For `CCCCCCCCCCCC(=O)N(C)CC(=O)O`, the outcome [1] was “inactive”, the AC50 [2] was 5.84 µM (active) and the outcome [2] was “inactive”. The outcome [3] was “inactive”, the outcome [4] was “inactive” and the outcome [5] was “inactive”. The outcome (CD69, CD69 (gene 969)) was “inactive”.

In the case of `CCCCNS(=O)(=O)c1ccccc1`, the outcome [6] is reported as “inactive”, the outcome [7] is reported as “inactive” and the outcome [8] is reported as “inactive”. For the same compound, the outcome [9] was “inactive”, the outcome [10] was “inactive” and the outcome [11] was “inactive”.

In the case of `CC(CCC(=O)O)(c1ccc(O)cc1)c1ccc(O)cc1`, the outcome [1] is reported as “inactive”, the outcome [2] is reported as “inactive” and the outcome [3] is reported as “inactive”. For the same compound, the outcome [4] was “inactive”, the outcome [5] was “inactive” and the outcome (CD69, CD69 (gene 969)) was “inactive”.

In the case of `Nc1nc(N)nc(-c2ccccc2)n1`, the outcome [1] is reported as “inactive”, the outcome [2] is reported as “inactive” and the outcome [3] is reported as “inactive”. For the same compound, the outcome [4] was “inactive”, the outcome [5] was “inactive” and the outcome (CD69, CD69 (gene 969)) was “inactive”.

In the case of `C[N+](C)(C)CCCNS(=O)(=O)C(F)(F)C(F)(F)C(F)(F)C(F)(F)C(F)(F)C(F)(F)C(F)(F)C(F)(F)F`, the outcome [1] is reported as “inactive”, the AC50 [2] is reported as 44.8 µM (active) and 44.4 µM (active) and the AC50 [12] is reported as 13.9 µM (active) and 22.4 µM (active). The outcome [3] was “inactive”, the AC50 (CD40, CD40 (gene 958)) was 21.8 µM (active) and 23.9 µM (active) and the AC50 [4] was 8.16 µM (active). For the same compound, the outcome [4] was “inactive”, the outcome [13] was “inactive” and the AC50 [14] was 30 µM (active). The outcome [14] was “inactive”, the AC50 [15] was 34.3 µM (active) and 42.3 µM (active) and the outcome [16] was “inactive”. For the same compound, the AC50 [17] was 41 µM (active) and 36.9 µM (active), the AC50 [18] was 46.2 µM (active) and 30 µM (active) and the AC50 [5] was 21.4 µM (active). For the same compound, the outcome [5] was “inactive”, the AC50 (CD69, CD69 (gene 969)) was 30 µM (active) and the outcome (CD69, CD69 (gene 969)) was “inactive”.

For `c1ccc(Nc2cccc3ccccc23)cc1`, the outcome [1] was “inactive”, the AC50 [2] was 20.8 µM (active) and 14.2 µM (active) and the AC50 [3] was 33.6 µM (active) and 34.1 µM (active). For the same compound, the AC50 [4] was 33 µM (active) and 31.1 µM (active), the AC50 [5] was 33.7 µM (active) and 31.2 µM (active) and the AC50 (CD69, CD69 (gene 969)) was 36.5 µM (active) and 20 µM (active).

For `Oc1ccccc1Cc1ccccc1O`, the outcome [1] was “inactive”, the outcome [2] was “inactive” and the outcome [3] was “inactive”. For the same compound, the outcome [4] was “inactive”, the outcome [5] was “inactive” and the outcome (CD69, CD69 (gene 969)) was “inactive”.

With `O=C(O)C(F)(F)C(F)(F)C(F)(F)C(F)(F)C(=O)O` the outcome [1] was “inactive”, the outcome [2] was “inactive” and the outcome [12] was “inactive”. For the same compound, the outcome [3] was “inactive”, the outcome (CD40, CD40 (gene 958)) was “inactive” and the outcome [4] was “inactive”. For the same compound, the outcome [13] was “inactive”, the outcome [14] was “inactive” and the outcome [15] was “inactive”. The outcome [16] was “inactive”, the outcome [17] was “inactive” and the outcome [18] was “inactive”. For the same compound, the outcome [5] was “inactive” and the outcome (CD69, CD69 (gene 969)) was “inactive”.

In the case of `CC(C)C(=O)OCCc1ccccc1`, the outcome [1] is reported as “inactive”, the outcome [2] is reported as “inactive” and the outcome [3] is reported as “inactive”. The outcome [4] was “inactive”, the outcome [5] was “inactive” and the outcome (CD69, CD69 (gene 969)) was “inactive”.

In the case of `CCCC(C)C(=O)OCC` (configuration not stated), the outcome [1] is reported as “inactive”, the outcome [2] is reported as “inactive” and the outcome [3] is reported as “inactive”. For the same compound, the outcome [4] was “inactive”, the outcome [5] was “inactive” and the outcome (CD69, CD69 (gene 969)) was “inactive”.

For `Cc1c(C(=O)c2c[nH]n(C)c2=O)ccc(S(C)(=O)=O)c1C1=NOCC1`, the outcome [6] was “inactive”, the outcome [7] was “inactive” and the outcome [8] was “inactive”. For the same compound, the outcome [9] was “inactive”, the outcome [10] was “inactive” and the outcome [11] was “inactive”.
